# Measurements reported in the supplement of paper PMC12669032.
# System: Parabacteroides distasonis
# Assay: growth AUC relative to DMSO control (median of replicates) (fraction); higher = more growth (less inhibition), active = hit call of the paper
# Conditions: 20 µM; 24 h;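 active = AUC reduced over 20% with Padj below 0.05 in at least 2 of 3 replicates; inactive = otherwise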
# Procedure, shortened: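 Area under the growth curve was normalised to the plate median of solvent-only wells, or to row and column medians on the industrial chemical plate. Growth curves came from anaerobic gut bacterial monocultures in mGAM at 37 °C, seeded at OD600 0.05 with 20 µM compound (1% DMSO), and read at OD600 hourly for 24 h with the minimum OD set to 0. The value is the median of three biological replicates grown on separate days.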
row,SMILES,growth AUC
1,O=C(O)C1(O)c2ccccc2-c2ccc(Cl)cc21 (stereo unspecified),0.979 (inactive)
2,O=C(O)C(F)(F)C(F)(F)C(F)(F)C(F)(F)C(F)(F)C(F)(F)C(F)(F)F,0.934 (inactive)
3,COP(=O)(OC)OC=C(Cl)Cl,1.05 (inactive)
4,CCCN(CC)CC1COC2(CCC(C(C)(C)C)CC2)O1 (stereo unspecified),0.966 (inactive)
5,CCOP(=O)(SC(C)CC)N1CCSC1=O (stereo unspecified),1.05 (inactive)
6,O=NN(CCO)CCO,0.861 (inactive)
7,CSc1nc(N=[N+]=[N-])nc(NC(C)C)n1,1.02 (inactive)
8,COP(=O)(OC)Oc1ccc(S(C)=O)c(C)c1 (stereo unspecified),1.01 (inactive)
9,O=C(Nc1ccccc1)N(Cc1ccc(Cl)cc1)C1CCCC1,0.893 (inactive)
10,CC(C)OC(=O)C(C(=O)OC(C)C)=C1SCCS1,0.782 (active)
11,CCC(C)[C@H]1O[C@]2(C=C[C@@H]1C)C[C@@H]1C[C@@H](C/C=C(\C)[C@@H](O[C@H]3C[C@H](OC)[C@@H](O[C@H]4C[C@H](OC)[C@@H](O)[C@H](C)O4)[C@H](C)O3)[C@@H](C)/C=C/C=C3\CO[C@@H]4[C@H](O)C(C)=C[C@@H](C(=O)O1)[C@]34O)O2.CO[C@H]1C[C@H](O[C@H]2[C@H](C)O[C@@H](O[C@@H]3/C(C)=C/C[C@@H]4C[C@@H](C[C@]5(C=C[C@H](C)[C@@H](C(C)C)O5)O4)OC(=O)[C@@H]4C=C(C)[C@@H](O)[C@H]5OC/C(=C\C=C\[C@@H]3C)[C@]54O)C[C@@H]2OC)O[C@@H](C)[C@@H]1O (stereo partly specified),0.536 (active)
